SMILES strings stand for the structures. Hit rate of the full screen: of about 220,000 compounds, about 910 (0.41%) were called active.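 Rule for the calls: active = primary inhibition above the hit cutoff, then over 50% inhibition at one or more dose response concentrations (cut at about 23% in these data, passing the limit was not always enough); inconclusive = conflicting primary data, or primary hits not chosen for dose response; inactive = low primary inhibition, or under 50% at every dose.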 Only a selection was taken, and actives are over-represented in it overall. Entries with a potency or affinity are not part of this list. Where a SMILES comes first, the peptide text is derived from it.

The target in the assay is Aminopeptidase N (Plasmodium falciparum (isolate 3D7)) (UniProt O96935). Description: P. falciparum M1AAP inhibitors, biochemical, fluorogenic H-Leu-NHMec substrate, 1536-well (AID 1445).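 Note: plate controls were DMSO full reaction for no effect and no enzyme background for full effect.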 Particulars: recombinant M1AAP, H-Leu-NHMec fluorogenic kinetic assay; at 30 µM, stronger effect = higher value unless noted.
Aminopeptidase N (Plasmodium falciparum (isolate 3D7)), sequence (O96935 whole entry, looked up): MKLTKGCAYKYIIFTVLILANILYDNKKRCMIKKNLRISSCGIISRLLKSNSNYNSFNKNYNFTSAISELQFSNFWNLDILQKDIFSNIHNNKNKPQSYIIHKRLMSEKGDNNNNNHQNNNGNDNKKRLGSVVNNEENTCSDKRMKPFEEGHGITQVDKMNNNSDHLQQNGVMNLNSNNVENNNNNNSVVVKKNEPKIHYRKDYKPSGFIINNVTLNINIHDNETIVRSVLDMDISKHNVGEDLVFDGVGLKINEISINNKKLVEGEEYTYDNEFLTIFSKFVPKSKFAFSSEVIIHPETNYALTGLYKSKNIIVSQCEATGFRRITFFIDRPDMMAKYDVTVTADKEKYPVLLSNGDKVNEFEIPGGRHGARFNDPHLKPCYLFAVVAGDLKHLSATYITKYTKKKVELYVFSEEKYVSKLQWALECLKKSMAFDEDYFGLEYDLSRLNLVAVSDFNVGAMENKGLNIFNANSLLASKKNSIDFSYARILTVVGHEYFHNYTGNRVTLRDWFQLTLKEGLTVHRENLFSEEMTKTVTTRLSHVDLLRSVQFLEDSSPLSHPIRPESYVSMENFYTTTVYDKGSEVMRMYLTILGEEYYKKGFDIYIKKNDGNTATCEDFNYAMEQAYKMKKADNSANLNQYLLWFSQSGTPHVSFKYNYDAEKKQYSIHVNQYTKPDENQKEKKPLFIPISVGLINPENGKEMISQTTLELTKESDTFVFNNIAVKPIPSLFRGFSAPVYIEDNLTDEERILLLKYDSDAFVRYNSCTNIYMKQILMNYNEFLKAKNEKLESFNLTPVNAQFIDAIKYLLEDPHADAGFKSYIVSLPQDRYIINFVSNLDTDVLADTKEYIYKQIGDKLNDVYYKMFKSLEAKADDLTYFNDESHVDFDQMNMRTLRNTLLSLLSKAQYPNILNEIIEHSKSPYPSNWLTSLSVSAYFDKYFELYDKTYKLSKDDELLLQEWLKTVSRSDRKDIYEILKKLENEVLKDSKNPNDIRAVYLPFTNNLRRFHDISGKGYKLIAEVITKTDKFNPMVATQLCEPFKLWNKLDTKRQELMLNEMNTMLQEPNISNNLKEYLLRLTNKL
Regarding `O=C(C1CC1)N1CCN(S(=O)(=O)c2ccc3c(c2)OCCO3)CC1`, the inhibition was 2.72% (inactive).
In the case of `O=C(CN1CCN(c2ccccc2)CC1)Nc1nnc(-c2ccccc2)s1`, the inhibition was -5.83% (inactive).
On to `CCC1CCCCN1CCCNC(=O)CC1Oc2ccccc2NC1=O` (configuration not stated), for which the inhibition is 7.18% (inactive).
For the compound `CCCCNC(=O)CSc1nc2ccsc2c(=O)n1CCCC(=O)NCCc1ccc(S(N)(=O)=O)cc1`, the inhibition is 4.74% (inactive).
In the case of `CCn1c(SCC(=O)N/N=C/c2cc(OC)c(O)c(OC)c2)nc2ccccc21` it was 3.33% (inactive); in that of `N#Cc1nc(-c2ccco2)oc1NCCCN1CCOCC1`, 6.97% (inactive).
With `C=C1C(C(=O)Nc2cccc(OC)c2)C1C(=O)Nc1cccc(OC)c1` (configuration not stated), the inhibition is 4.96% (inactive).
As to `CC(C)[C@H](NC(=O)[C@H](CC(=O)O)NC(=O)[C@H](CCCCN)NC(=O)[C@@H](N)CCCN=C(N)N)C(=O)N[C@@H](Cc1ccc(O)cc1)C(=O)O` (H-RKDVY-OH), the inhibition is -1.63% (inactive).
Regarding `Cc1ccc2c(c1)c1nnc(SCC(=O)N3CCN(c4ccc(F)cc4)CC3)nc1n2CC(=O)O`, the inhibition was 2.3% (inactive).
As for `CCOC(=O)c1cc2c(=O)[nH]ccc2nc1C(F)(F)F`, the inhibition was 5.5% (inactive).
In the case of `CCC(C)(C)n1nnnc1C(c1ccc2ncccc2c1)N1CCCCCC1` (configuration not stated), the inhibition is 4.86% (inactive).
`CC(C)C[C@H](NC(=O)c1nc[nH]c1C(=O)NC1CCN(C(=O)OC(C)(C)C)CC1)C(=O)OCc1ccccc1`: the inhibition is -9.66% (inactive).
On to `Cc1cc(NC(=O)CSc2nnc(-c3ccncc3)n2-c2ccccc2)no1`, for which the inhibition is 10.6% (inactive).
`CCc1nnc(NS(=O)(=O)c2ccc(NC(=O)/C=C/c3ccc(F)cc3)cc2)s1`: the inhibition is 3.37% (inactive).
Regarding `COc1cccc(C(=O)OCC(=O)c2c[nH]c3ccccc23)c1O`, the inhibition is 6.87% (inactive).
Turning to `CC(C)c1nc(CNC(=O)CCc2nnc(-c3ccsc3)o2)cs1`, the inhibition is -9.81% (inactive).
Turning to `O=[N+]([O-])c1cc(S(=O)(=O)N2CCCC2)ccc1NCCCN1CCOCC1`, the inhibition is 4.04% (inactive).
For `CC(=O)Nc1ccc(/C(C)=N/NC(=O)c2ccc(F)cc2)cc1`, the inhibition is 7.12% (inactive).
As to `COC(=O)c1ccc(-n2nnnc2SC)cc1`, the inhibition was 26.3% (active).
Take `CC(=O)Nc1c(C(=O)c2ccccc2)oc2ccccc12`: the inhibition was 10.6% (inactive).
With `Cc1ccccc1NS(=O)(=O)c1cc(C(=O)N2CCCC2)ccc1C`, the inhibition was 4.97% (inactive).
Take `Cn1c(SCC(=O)Nc2ccc3c(c2)oc2ccccc23)nnc1-c1ccccc1`: the inhibition is 25.6% (active).
The same measure for `CCCCc1cc(=O)oc2cc(OCc3nn[nH]n3)c(Cl)cc12`: 6.21% (inactive); for `Cc1ccccc1NC(=O)N1CCc2ccccc2C1`: 1.94% (inactive).
Consider `COC(=O)c1cc(NS(=O)(=O)c2ccc3c(c2)CCC(=O)N3)cc(C(=O)OC)c1`, for which the inhibition was 8.87% (inactive).
With `O=C1Nc2ccc(Cl)cc2C12Nc1ccccc1-c1nnc(SCc3ccccc3F)nc1O2` (configuration not stated), the inhibition was 19.9% (inactive).
On to `COc1ccc(C2NC(=S)NC(C)=C2C(=O)N2CCOCC2)cc1` (configuration not stated), for which the inhibition is 0.92% (inactive).
In the case of `CCN1CCc2c(OCC(=O)N3CCCCC3)cccc2C1=O` it was 1.05% (inactive); in that of `COc1ccc2[nH]c(=O)c(CN(Cc3nnnn3Cc3ccco3)C3CCCCC3)cc2c1`, 16% (inactive).
`O=C1N(c2ccccc2)C[C@@H]2C[C@@H](c3cccs3)N3CCC[C@@]123`: the inhibition was 2.6% (inactive).
The same measure for `Cc1cc2cc(C(c3nnnn3Cc3ccco3)N3CCc4ccccc43)c(=O)[nH]c2cc1C` (configuration not stated): 21.9% (inactive).
Take `CCCCn1c(NC(=O)c2ccc(Br)o2)c(S(=O)(=O)c2ccccc2)c2nc3ccccc3nc21`: the inhibition was 8.47% (inactive).
The same measure for `Cc1cccc(N2CCN(Cc3cnc(Cl)s3)CC2C)c1` (configuration not stated): 3.39% (inactive); for `COc1cccc(/C=N/n2c(-c3cccs3)n[nH]c2=S)c1`: 4.5% (inactive).
Consider `COc1cc(OC)c(NS(=O)(=O)c2cc(C(=O)OC(C)C(=O)NC3CC3)c(Cl)cc2Cl)cc1Cl` (configuration not stated), for which the inhibition is 10% (inactive).
As to `Cc1ccc(-c2nc3ncccc3o2)cc1NC(=S)NC(=O)c1ccco1`, the inhibition was 4.38% (inactive).
The same measure for `COCCn1c(SCC(=O)Nc2cccc(OC)c2)nc2c(oc3ccccc32)c1=O`: -5.31% (inactive); for `Cc1cccc(S(=O)(=O)c2c(N)n(Cc3ccco3)c3nc4ccccc4nc23)c1`: 20.6% (inactive).
Regarding `O=S(=O)(Nc1cc(Sc2ncn[nH]2)c(O)c2ccccc12)c1ccccc1`, the inhibition is 13.5% (inactive).
In the case of `N#Cc1cc2c(nc1Cl)CCCC2` it was 3.36% (inactive); in that of `Cn1cc(CNC(=O)C2c3ccccc3Oc3ccccc32)cn1`, 13.7% (inactive); in that of `COc1ccc(/C=C/C(=O)NCCSCc2ccco2)cc1`, 8.04% (inactive).
In the case of `Cc1nc2ccccc2c2oc(C(=O)N3CCN(C(=O)c4ccco4)CC3)cc12`, the inhibition was 25.5% (active).
As to `O=C(NCc1cccs1)C1CCCN(S(=O)(=O)c2ccc(Br)s2)C1` (configuration not stated), the inhibition is 18.8% (inactive).
Regarding `Fc1ccc(C2=Nn3c(nnc3-c3ccco3)SC2)cc1`, the inhibition was 4.7% (inactive).
For `COC(=O)[C@@H](NC(=O)NC(C)CCc1ccccc1)C(C)C` (some centres not stated), the inhibition was 23.4% (active).
In the case of `O=C(O)c1cc(-c2ccc(/C=C3\NC(=O)N(c4ccccc4)C3=O)o2)ccc1Cl` it was 18.7% (inactive); in that of `O=C(CSCc1ccccc1)N1CCN(c2cccc(C(F)(F)F)c2)CC1`, 6.51% (inactive); in that of `O=C(N/N=C/c1cc(Br)ccc1O)Nc1ccccc1`, 2.93% (inactive).
As for `COc1ccc(-c2nc(SCC(=O)NCc3ccco3)c(-c3ccccc3)[nH]2)cc1OC`, the inhibition is 8.46% (inactive).
On to `NNC(=O)C1CC1c1ccccc1` (configuration not stated), for which the inhibition was -1.25% (inactive).
`Cc1ccc(S(=O)(=O)Nc2ccc(Cl)cc2C(=O)c2ccccc2)cc1`: the inhibition is 3.73% (inactive).
On to `CCCc1[nH]nc2c1C1(CCN(C(=O)OCc3ccccc3)CC1)C(C#N)=C(N)O2`, for which the inhibition was 3.73% (inactive).
As to `Nc1nonc1-c1nc2ccccc2n1CC(=O)O`, the inhibition was 11.2% (inactive).
Consider `CN(C)CCCNC(=O)c1ccc(Cl)c(S(=O)(=O)N(C)c2ccccc2)c1`, for which the inhibition is 7.27% (inactive).
For `CC1(C)Cc2nc3sc(C(=O)NCCO)c(N)c3cc2CO1`, the inhibition is 1.79% (inactive).
Regarding `Cc1c(Cl)cccc1NC(=O)CCC(=O)N/N=C/c1ccc[nH]1`, the inhibition was 6.91% (inactive).
As for `COc1cc(/C=C/C(=O)O)cc(S(=O)(=O)NCc2ccco2)c1OC`, the inhibition was 4.28% (inactive).
For the compound `NC(=O)c1ccc(-n2nnnc2SCC(=O)Nc2ccc(N3CCOCC3)c(Cl)c2)cc1`, the inhibition was -2.55% (inactive).
The same measure for `Cc1cnc(NC(=O)CSc2nnc(-c3ccncc3)n2C2CCCCC2)s1`: 4.18% (inactive); for `Cc1[nH]nc2c1C(c1ccc(-c3ccc(Cl)cc3)o1)C(C#N)=C(N)O2` (configuration not stated): -0.1% (inactive).
Turning to `COc1ccc(C2=NOC(C(=O)Nc3cc(C)on3)C2)cc1OC` (configuration not stated), the inhibition was 9.84% (inactive).
As for `N#CC(C#N)=C1C=CC=CN1/C(=C\c1ccco1)C(=O)c1ccc(-c2ccccc2)cc1`, the inhibition was 18.3% (inactive).
With `Nc1ccc(-c2nc3cc(N)ccc3s2)cc1`, the inhibition was 13% (inactive).
For the compound `CCOC(=O)c1cc(C)sc1/N=C/C1C(=O)CC(C)(C)CC1=O`, the inhibition was 1.61% (inactive).
As for `CC(=O)c1ccccc1OC(=O)c1c(F)cccc1F`, the inhibition is 3.59% (inactive).
Take `Cc1ccc2nc(-c3ccc(NC(=O)CSCC(=O)O)cc3)sc2c1`: the inhibition was 7.29% (inactive).
In the case of `O=C(O)CC/C(=C\c1cccc(NC(=O)c2ccccc2Cl)c1)c1nc2ccccc2s1` it was 18% (inactive).
For the compound `O=C(O)CC(c1ccc(Cl)cc1)n1cccc1` (configuration not stated), the inhibition was 8.45% (inactive).
The same measure for `CCCCC(CC)CNC(=O)c1cccs1` (configuration not stated): -3.27% (inactive); for `CC1(C)Cc2c(sc3c2c(N)nc(=S)n3Cc2ccc(Br)cc2)CO1`: 5.16% (inactive); for `COc1ccc(OC)c(S(=O)(=O)N2CCC(C(=O)NCc3ccccc3)CC2)c1`: 57.9% (active).
As for `C/C(Cc1ccccc1)=N/NC(=O)CCCC(=O)N/N=C(/C)Cc1ccccc1`, the inhibition is 1.32% (inactive).
For `Cc1ccc(NC(=O)CSc2nnc(-c3ccco3)c(-c3ccco3)n2)cc1`, the inhibition was 25% (active).
As for `COc1cccc(S(=O)(=O)Nc2ccc(C(=O)Nc3ccncc3)cc2)c1`, the inhibition was -3.5% (inactive).
The same measure for `COC(=O)c1ccc(Sc2ccc(C)cc2)c(N)c1`: 11.3% (inactive); for `CCCCCCCCCc1nc2sc3c(c2c(=O)n1NC(=O)c1ccccc1[N+](=O)[O-])CC(C)(C)OC3`: -2.36% (inactive); for `CC(NCC1(N2CCOCC2)CCCCC1)C(=O)Nc1ccc(Cl)cc1Cl` (configuration not stated): -2.83% (inactive).
`CCCCCCCCCc1nc2sc3c(c2c(=O)n1NC(=O)c1ccc([N+](=O)[O-])cc1)CC(C)(C)OC3`: the inhibition is 3.87% (inactive).
As to `O=C(COC(=O)c1ccncc1)NCCCc1ccccc1`, the inhibition is 2.54% (inactive).
As to `O=C(Nc1ccccc1N1CCOCC1)c1ccccc1NS(=O)(=O)c1ccc(F)c(F)c1`, the inhibition is 5.56% (inactive).
Take `O=C(O)Cc1ccc(-c2ccccc2-c2ccccc2)cc1`: the inhibition was 6.14% (inactive).
Regarding `OCCN1CCN(CCOc2ccccc2-c2ccccc2)CC1`, the inhibition was -1.14% (inactive).
The same measure for `Cc1ccc(NC(=O)Nc2sc(=S)n(C)c2C)cc1`: -0.53% (inactive); for `CN(CC(=O)NC1CCCCC1)S(=O)(=O)c1ccc(Cl)cc1`: -0.77% (inactive).
As to `COc1ccc(C(c2c(C)n(C)n(-c3ccccc3)c2=O)c2c(C)n(C)n(-c3ccccc3)c2=O)cc1O`, the inhibition was 2.02% (inactive).
For the compound `CC(=O)c1cccc(-n2nnnc2SCC(=O)Nc2cccc(NC(=O)c3ccco3)c2)c1`, the inhibition was 8.36% (inactive).
The same measure for `COCCn1c(=NC(C)=O)sc2cc([N+](=O)[O-])ccc21`: 1.15% (inactive).
In the case of `CCCOC(=O)Nc1nc2ccccc2o1`, the inhibition is -8.89% (inactive).
For `CSc1nnc2c3cc(C)ccc3n(Cc3ccccc3)c2n1`, the inhibition is 1.58% (inactive).
On to `Cc1ccc(Nc2cc(-n3nc(C)cc3C)ncn2)c(C)c1`, for which the inhibition was -27.3% (inactive).
Turning to `COc1ccc(CNC(=S)NC(C)CCc2ccccc2)cc1` (configuration not stated), the inhibition is -0.16% (inactive).
Take `Cc1ccc(Cl)cc1NC(=O)c1cccc(OC(F)F)c1`: the inhibition is 5.73% (inactive).
The same measure for `CC(C)C(=O)N(c1cc2sc(=O)oc2c2ccccc12)S(=O)(=O)c1cccs1`: 23.3% (active).
The same measure for `O=S(=O)(Nc1cccnc1)c1cccc(Cl)c1`: -0.41% (inactive); for `Cn1c(CNc2nc3ccccc3n2C)nc2ccccc21`: -11.6% (inactive); for `CCCC(c1nnnn1CC1CCCO1)N1CCN(c2ccccc2)CC1` (configuration not stated): 7.5% (inactive).

A word on the inhibition: it is the change of the read-out against control, counted positive when it falls.

The values above are taken from PubChem BioAssay AID1445 (SRMLSC, 2008).
